Assay [1] addresses Insulin receptor (Homo sapiens) (UniProt P06213). As to conditions: at 10 µM.
Assay [2] has the same target. As to conditions: at 1 µM.
Assay [3] shares this target. As to conditions: at 10 µM. This is another data set of the same source.
For assay [4], the target named is Interleukin-1 receptor-associated kinase 1 (Homo sapiens) (UniProt P51617). As to conditions: at 1 µM.
The target is the same in assay [5]. To be noted: at 10 µM.
The target in assay [6] is T1, Interleukin-1 receptor-associated kinase 4 (Homo sapiens) (UniProt Q9NWZ3).
T1 sequence (whole entry): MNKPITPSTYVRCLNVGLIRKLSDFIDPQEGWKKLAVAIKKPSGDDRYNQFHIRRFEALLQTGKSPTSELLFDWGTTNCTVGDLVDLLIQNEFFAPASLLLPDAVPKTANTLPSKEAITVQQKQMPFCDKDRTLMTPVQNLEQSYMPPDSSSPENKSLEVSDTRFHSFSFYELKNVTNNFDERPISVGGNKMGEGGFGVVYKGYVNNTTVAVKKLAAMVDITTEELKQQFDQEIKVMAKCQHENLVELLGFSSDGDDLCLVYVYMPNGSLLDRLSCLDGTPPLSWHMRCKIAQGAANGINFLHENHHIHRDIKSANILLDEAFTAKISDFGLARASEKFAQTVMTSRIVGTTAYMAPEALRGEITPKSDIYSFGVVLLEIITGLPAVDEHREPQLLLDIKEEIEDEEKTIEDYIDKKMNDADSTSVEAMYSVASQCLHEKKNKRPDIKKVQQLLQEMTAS
As to conditions: at 1 µM.

The target in assay [7] is T1, Interleukin-1 receptor-associated kinase 4 (Homo sapiens). As to conditions: at 10 µM.
Assay [8] concerns the target Insulin receptor-related protein (Homo sapiens) (UniProt P14616). To be noted: at 1 µM.
Assay [9] has the same target. To be noted: at 10 µM.
Assay [10] concerns the target T2, Tyrosine-protein kinase ITK/TSK (Homo sapiens) (UniProt Q08881).
T2 sequence (whole entry): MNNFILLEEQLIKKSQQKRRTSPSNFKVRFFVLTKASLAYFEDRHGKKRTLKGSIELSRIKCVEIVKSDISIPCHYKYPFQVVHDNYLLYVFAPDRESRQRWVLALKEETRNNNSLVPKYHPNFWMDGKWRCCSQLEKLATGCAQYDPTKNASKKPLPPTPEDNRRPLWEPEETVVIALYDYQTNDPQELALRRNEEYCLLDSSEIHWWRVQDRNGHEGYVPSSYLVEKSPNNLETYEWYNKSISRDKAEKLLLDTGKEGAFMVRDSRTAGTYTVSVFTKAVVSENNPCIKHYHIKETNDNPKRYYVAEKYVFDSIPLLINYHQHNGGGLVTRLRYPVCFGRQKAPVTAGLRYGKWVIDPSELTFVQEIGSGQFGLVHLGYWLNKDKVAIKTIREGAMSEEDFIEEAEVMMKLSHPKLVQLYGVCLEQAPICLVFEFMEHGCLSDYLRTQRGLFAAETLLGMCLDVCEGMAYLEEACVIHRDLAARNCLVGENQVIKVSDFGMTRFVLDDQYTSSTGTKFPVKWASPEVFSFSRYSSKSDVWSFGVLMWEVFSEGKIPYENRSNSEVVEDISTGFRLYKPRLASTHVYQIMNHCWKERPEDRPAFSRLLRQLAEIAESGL
To be noted: at 1 µM.

In assay [11] the target is T2, Tyrosine-protein kinase ITK/TSK (Homo sapiens). To be noted: at 10 µM.
Assay [12] has as its target Tyrosine-protein kinase JAK2 (Homo sapiens) (UniProt O60674). To be noted: at 1 µM.
Assay [13] has the same target. To be noted: at 10 µM.
Assay [14] has as its target T3, Tyrosine-protein kinase JAK3 (Homo sapiens) (UniProt P52333).
T3 sequence (whole entry): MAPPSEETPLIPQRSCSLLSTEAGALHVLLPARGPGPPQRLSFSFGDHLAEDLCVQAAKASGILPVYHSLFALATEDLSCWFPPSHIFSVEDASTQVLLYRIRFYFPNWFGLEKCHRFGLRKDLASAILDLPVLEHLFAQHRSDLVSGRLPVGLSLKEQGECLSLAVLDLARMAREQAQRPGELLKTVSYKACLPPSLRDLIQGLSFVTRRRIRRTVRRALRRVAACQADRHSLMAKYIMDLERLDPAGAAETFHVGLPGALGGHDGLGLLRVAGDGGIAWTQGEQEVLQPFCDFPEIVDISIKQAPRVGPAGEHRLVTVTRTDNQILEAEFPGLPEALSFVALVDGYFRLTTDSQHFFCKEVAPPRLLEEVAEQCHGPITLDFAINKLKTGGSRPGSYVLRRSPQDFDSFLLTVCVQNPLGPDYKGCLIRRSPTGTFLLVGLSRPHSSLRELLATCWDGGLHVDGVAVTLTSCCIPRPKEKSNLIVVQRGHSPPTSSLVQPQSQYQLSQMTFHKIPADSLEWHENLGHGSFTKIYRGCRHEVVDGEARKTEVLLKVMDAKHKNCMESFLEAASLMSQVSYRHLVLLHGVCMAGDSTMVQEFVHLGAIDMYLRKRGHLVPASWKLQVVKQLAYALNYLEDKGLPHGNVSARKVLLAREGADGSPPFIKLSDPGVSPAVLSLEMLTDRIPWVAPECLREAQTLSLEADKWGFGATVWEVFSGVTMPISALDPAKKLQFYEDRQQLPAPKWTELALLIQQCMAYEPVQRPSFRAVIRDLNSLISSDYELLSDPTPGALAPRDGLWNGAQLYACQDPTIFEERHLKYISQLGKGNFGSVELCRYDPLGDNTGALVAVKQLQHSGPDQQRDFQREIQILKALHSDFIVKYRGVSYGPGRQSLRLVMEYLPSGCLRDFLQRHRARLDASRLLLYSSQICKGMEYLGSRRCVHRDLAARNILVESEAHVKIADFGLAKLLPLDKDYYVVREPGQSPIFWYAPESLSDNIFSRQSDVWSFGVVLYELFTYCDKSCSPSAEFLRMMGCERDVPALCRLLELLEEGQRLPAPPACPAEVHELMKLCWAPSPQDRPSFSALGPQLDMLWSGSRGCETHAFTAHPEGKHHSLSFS
As to conditions: at 1 µM.

In assay [15] the target is T3, Tyrosine-protein kinase JAK3 (Homo sapiens). As to conditions: at 10 µM.
In assay [16] the target is Mitogen-activated protein kinase 8 (Homo sapiens) (UniProt P45983). To be noted: at 1 µM.
Sequence of Mitogen-activated protein kinase 8 (Homo sapiens) (P45983 whole entry): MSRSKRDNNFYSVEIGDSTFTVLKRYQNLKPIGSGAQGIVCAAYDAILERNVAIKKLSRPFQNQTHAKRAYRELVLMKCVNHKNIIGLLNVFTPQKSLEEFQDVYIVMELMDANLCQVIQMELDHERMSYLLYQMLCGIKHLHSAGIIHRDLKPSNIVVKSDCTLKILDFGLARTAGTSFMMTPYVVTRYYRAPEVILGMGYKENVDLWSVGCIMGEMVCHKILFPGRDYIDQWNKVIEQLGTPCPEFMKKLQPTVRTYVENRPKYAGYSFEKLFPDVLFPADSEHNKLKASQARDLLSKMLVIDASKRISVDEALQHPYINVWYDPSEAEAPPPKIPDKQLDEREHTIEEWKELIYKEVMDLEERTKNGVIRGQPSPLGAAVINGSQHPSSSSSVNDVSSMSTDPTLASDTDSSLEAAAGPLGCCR
The target is the same in assay [17]. To be noted: at 10 µM.
Assay [18] concerns the target Mitogen-activated protein kinase 9 (Homo sapiens) (UniProt P45984). As to conditions: at 1 µM.
Assay [19] shares this target. To be noted: at 10 µM.
Assay [20] addresses Mitogen-activated protein kinase 10 (Homo sapiens) (UniProt P53779). As to conditions: at 1 µM.

Sequence of Interleukin-1 receptor-associated kinase 1 (Homo sapiens) (P51617 whole entry, looked up): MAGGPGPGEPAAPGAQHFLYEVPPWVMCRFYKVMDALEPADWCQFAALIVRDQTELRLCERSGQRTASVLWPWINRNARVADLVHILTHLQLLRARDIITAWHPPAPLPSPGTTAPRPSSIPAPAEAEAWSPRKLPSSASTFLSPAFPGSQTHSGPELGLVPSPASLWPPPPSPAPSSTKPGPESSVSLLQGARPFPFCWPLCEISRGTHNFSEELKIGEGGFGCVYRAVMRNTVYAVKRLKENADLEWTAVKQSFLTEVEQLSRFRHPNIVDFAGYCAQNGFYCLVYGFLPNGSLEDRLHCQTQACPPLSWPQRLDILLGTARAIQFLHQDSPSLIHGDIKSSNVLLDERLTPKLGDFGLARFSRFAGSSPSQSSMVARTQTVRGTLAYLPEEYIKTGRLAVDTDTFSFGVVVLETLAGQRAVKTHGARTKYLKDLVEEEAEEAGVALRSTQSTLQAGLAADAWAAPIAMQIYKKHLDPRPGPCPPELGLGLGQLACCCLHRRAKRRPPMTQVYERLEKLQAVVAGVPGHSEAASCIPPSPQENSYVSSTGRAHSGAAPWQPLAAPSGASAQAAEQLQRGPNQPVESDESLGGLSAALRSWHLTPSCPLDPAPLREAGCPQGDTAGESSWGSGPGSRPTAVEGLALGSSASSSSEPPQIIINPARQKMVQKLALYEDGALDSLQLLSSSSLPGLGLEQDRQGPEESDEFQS
Sequence of Insulin receptor (Homo sapiens) (P06213 28-758 limits assumed): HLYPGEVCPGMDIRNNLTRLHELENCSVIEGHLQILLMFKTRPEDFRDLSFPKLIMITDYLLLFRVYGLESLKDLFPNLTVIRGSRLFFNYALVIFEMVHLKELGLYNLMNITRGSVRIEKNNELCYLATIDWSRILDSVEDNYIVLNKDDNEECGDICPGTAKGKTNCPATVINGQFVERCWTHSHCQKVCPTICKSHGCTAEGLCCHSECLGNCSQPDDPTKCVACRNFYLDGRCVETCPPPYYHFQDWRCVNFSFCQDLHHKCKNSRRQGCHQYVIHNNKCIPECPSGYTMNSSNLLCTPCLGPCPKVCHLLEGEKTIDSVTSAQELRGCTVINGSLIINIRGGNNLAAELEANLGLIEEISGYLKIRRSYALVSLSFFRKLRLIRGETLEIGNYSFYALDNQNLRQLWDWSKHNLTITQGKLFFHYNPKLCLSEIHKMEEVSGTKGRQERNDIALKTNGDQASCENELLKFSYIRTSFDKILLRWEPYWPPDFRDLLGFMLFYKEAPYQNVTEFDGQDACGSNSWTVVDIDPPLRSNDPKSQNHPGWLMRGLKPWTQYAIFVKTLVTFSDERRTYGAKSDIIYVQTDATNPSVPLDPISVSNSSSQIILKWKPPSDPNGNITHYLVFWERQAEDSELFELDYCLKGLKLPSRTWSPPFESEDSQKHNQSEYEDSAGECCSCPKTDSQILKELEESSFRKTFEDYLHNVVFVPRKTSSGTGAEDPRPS
Sequence of Insulin receptor (Homo sapiens) (P06213 763-1382 limits assumed): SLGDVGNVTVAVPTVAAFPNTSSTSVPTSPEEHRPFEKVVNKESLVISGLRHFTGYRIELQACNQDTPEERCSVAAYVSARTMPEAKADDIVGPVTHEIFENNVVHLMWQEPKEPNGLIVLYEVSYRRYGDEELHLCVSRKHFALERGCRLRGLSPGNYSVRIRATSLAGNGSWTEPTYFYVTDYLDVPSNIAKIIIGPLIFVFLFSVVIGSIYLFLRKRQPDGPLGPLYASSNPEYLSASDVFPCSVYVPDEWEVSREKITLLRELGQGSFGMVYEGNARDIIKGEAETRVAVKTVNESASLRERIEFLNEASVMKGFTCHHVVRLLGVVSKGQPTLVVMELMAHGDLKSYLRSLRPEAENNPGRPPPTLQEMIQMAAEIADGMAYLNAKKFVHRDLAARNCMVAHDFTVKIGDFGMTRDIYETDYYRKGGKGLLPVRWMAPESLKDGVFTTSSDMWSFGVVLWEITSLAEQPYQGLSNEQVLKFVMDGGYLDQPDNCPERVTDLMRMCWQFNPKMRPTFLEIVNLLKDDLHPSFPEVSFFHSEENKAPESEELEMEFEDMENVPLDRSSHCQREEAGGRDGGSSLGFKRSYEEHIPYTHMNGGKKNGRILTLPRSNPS
Sequence of Mitogen-activated protein kinase 10 (Homo sapiens) (P53779 whole entry): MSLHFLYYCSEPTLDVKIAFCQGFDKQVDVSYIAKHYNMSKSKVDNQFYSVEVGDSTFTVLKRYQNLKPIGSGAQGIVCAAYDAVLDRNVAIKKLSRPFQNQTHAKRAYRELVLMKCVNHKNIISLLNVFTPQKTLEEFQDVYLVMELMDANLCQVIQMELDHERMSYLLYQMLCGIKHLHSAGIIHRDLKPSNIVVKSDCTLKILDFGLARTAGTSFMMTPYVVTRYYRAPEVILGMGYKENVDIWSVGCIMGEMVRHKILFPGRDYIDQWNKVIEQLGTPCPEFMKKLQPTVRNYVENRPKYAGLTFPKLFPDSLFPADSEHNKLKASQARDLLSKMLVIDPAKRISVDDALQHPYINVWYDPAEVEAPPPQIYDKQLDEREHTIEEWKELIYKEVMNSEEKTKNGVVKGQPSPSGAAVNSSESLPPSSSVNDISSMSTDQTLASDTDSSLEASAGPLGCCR
Sequence of Mitogen-activated protein kinase 9 (Homo sapiens) (P45984 whole entry, looked up): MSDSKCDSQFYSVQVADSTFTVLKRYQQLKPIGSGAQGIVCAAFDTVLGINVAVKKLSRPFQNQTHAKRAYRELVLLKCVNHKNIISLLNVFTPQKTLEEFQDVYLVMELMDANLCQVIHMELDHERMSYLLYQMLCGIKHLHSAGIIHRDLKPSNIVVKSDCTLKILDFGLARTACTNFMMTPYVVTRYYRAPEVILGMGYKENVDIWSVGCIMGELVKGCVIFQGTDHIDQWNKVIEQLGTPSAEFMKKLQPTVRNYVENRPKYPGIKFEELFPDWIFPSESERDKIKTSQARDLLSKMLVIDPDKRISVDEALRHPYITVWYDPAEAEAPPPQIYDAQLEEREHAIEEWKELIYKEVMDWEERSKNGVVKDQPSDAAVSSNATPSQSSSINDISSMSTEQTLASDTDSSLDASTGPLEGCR
Sequence of Tyrosine-protein kinase JAK2 (Homo sapiens) (O60674 whole entry): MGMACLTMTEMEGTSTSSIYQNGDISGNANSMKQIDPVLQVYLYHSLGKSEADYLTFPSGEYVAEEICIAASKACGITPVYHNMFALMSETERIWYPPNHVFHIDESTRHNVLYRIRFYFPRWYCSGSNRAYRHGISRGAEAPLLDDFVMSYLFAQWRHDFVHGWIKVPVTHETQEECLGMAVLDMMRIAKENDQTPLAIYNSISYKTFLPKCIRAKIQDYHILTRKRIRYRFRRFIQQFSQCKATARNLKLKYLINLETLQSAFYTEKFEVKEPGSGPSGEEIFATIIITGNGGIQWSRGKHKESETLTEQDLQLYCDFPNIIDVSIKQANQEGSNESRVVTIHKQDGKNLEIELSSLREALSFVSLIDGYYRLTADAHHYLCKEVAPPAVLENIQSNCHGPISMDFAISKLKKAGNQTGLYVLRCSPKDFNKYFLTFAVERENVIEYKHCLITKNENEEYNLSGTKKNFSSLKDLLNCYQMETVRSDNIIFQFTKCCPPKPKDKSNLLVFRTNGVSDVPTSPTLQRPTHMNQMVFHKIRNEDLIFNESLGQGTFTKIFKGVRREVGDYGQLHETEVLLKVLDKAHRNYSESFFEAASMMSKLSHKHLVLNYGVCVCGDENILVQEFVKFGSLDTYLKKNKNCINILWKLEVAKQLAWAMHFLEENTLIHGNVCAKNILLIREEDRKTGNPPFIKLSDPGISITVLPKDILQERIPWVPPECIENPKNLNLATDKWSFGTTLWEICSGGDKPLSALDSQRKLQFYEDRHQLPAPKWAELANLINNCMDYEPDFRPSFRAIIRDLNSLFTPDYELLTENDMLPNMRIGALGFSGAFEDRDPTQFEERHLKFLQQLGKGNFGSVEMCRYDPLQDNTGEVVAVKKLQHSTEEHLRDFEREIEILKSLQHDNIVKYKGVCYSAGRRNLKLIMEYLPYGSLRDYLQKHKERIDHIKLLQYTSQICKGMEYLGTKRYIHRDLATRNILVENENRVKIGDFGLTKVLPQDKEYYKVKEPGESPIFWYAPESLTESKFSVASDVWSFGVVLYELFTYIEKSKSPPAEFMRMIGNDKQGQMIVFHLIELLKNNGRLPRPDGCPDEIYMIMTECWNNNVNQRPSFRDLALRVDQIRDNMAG

Take `O=C1NC(=O)/C(=C/c2ccc3c(c2)OC(F)(F)O3)S1`: the residual activity turned out to be 103% in [1]; 104% in [2]; 98% in [3]; 102% in assay [4]; 80% in assay [5]; 111% in assay [6]. For the same molecule, the residual activity in assay [7] was found to be 106%; in [8], 139%; in assay [9] it was 99%; in assay [10], 103%; in assay [11] it was 108%; in assay [12] it was 101%. For the same molecule, the residual activity was determined as 97% in assay [13]; 94% in assay [14]; 63% in assay [15]; 106% in assay [16]; 106% in [17]; 106% in assay [18]. Besides, the results for the residual activity in assay [19] and in [20] were 102% and 81%, respectively.
For `CC#CC(=O)Nc1cc2c(Nc3ccc(F)c(Cl)c3)ncnc2cn1`, the residual activity in assay [1] came out at 85%; in assay [2] it was 103%; in assay [3], 98%; in assay [4] it was 94%; in assay [5] it was 73%; in assay [6] it was 103%. In addition, the residual activity was 98% in assay [7]; 127% in [8]; 86% in assay [9]; 100% in assay [10]; 92% in assay [11]; 96% in assay [12]. For the same molecule, the residual activity amounted to 97% in assay [13]; 51% in assay [14]; 59% in assay [15]; 96% in assay [16]; 72% in assay [17]; 103% in [18]. For the same molecule, the residual activity in assay [19] turned out to be 95%; in assay [20] it was 76%.
With `O=c1c2ccccc2[nH]c(=S)n1CCN1CCC(=C(c2ccc(F)cc2)c2ccc(F)cc2)CC1`, the residual activity in assay [1] stood at 121%; in [2] it was 105%; in assay [3], 101%; in [4], 83%; in [5], 86%; in [6] it was 105%. Besides, the residual activity in assay [7] turned out to be 103%; in assay [8], 120%; in assay [9] it was 71%; in assay [10] it was 109%; in assay [11], 96%; in assay [12], 122%. Also, the residual activity in assay [13] is 102%; in assay [14], 97%; in assay [15], 101%; in assay [16] it was 104%; in assay [17], 83%; in [18], 107%. The residual activity in assay [19] was determined as 101%; in [20], 98%.
Take `O=C1Nc2cc(Br)ccc2/C1=C1/Nc2ccccc2/C1=N\O`: the residual activity was 82% in [1]; 98% in [2]; 83% in assay [3]; 93% in assay [4]; 90% in [5]; 35% in assay [6]. Further, the residual activity in assay [7] came out at 34%; in assay [8] it was 78%; in [9] it was 85%; in [10] it was 22%; in assay [11] it was 9%; in assay [12] it was 68%. Besides, the residual activity in [13] amounted to 58%; in assay [14], 20%; in assay [15], 21%; in assay [16], 93%; in assay [17], 85%; in assay [18], 79%. In addition, the residual activity in assay [19] stood at 89%; in [20], 38%.
On to `CC(=O)O/N=C1\C(=C2\C(=O)Nc3cc(Br)ccc32)Nc2ccccc21`, for which the residual activity came to 91% in assay [1]; 102% in [2]; 81% in assay [3]; 95% in assay [4]; 96% in assay [5]; 86% in assay [6]. For the same molecule, the residual activity in [7] turned out to be 48%; in assay [8] it was 109%; in assay [9] it was 92%; in assay [10] it was 82%; in assay [11], 39%; in assay [12] it was 103%. Moreover, the residual activity in assay [13] turned out to be 71%; in assay [14], 75%; in [15], 26%; in [16] it was 98%; in assay [17], 94%; in [18], 91%. In addition, the residual activity in assay [19] worked out at 94%; in assay [20], 77%.
Regarding `O=C1NC(=O)c2cc(Nc3ccc(F)cc3)c(Nc3ccc(F)cc3)cc21`, the residual activity stood at 103% in [1]; 94% in [2]; 85% in [3]; 83% in [4]; 63% in [5]; 99% in assay [6]. Besides, the residual activity worked out at 110% in [7]; 122% in [8]; 83% in assay [9]; 110% in assay [10]; 101% in assay [11]; 73% in assay [12]. Further, the residual activity in [13] came out at 119%; in assay [14], 100%; in assay [15] it was 68%; in [16] it was 117%; in assay [17] it was 79%; in [18] it was 112%. In addition, the residual activity in [19] worked out at 84%.
On to `CC(C)n1cnc2/c(=N/c3cccc(Cl)c3)nc(NCCO)[nH]c21`, for which the residual activity in assay [1] was 36%; in assay [2], 68%; in [3] it was 17%; in [4] it was 76%; in assay [5] it was 34%; in [6], 44%. For the same molecule, the residual activity was 14% in assay [7]; 96% in [8]; 35% in assay [9]; 76% in [10]; 22% in [11]; 92% in assay [12]. The residual activity in [13] worked out at 89%; in [14] it was 111%; in [15] it was 81%; in [16], 103%; in assay [17] it was 89%; in [18] it was 97%. The residual activity was determined as 105% in assay [19] and 64% in [20].

The values are drawn from ChEMBL document CHEMBL2218924, “A broad activity screen in support of a chemogenomic map for kinase signalling research and drug discovery” (Biochem J, 2013).
